TEAD-YAP inh: TEAD-YAP interaction inhibition, primary screen, TEAD-YAP interaction inhibitor project, luminescence, HEK-TIYL cells. AID 1259422, 2018. TEAD-Gal4/YAP UAS-luciferase luminescence. inhibition, % at 9.12 µM. 1.4% of 640,000 active; in the data active = inhibition above about 32%;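 note: 0% = median of test compound wells and 100% = reference inhibitor wells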
GPR151 ag: activators of human GPR151, primary screen, cell-based, PathHunter beta-arrestin, luminescence; G-protein coupled receptor 151 (Homo sapiens), Q8TDV0; PathHunter beta-arrestin GPR151 cells; activation, % at 11.2 µM; 1% of 650,000 active; in the data active = activation above about 4.9%;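 note: 0% = median of compound wells and 100% = cells with positive control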
FBW7 activator: FBW7 E3 ligase activators, primary screen, biochemical, AlphaScreen, human | F-box/WD repeat-containing protein 7 (Homo sapiens), Q969H0 | AlphaScreen FBW7–phospho-cyclin E peptide binding, activator screen | normalized activity (activation), % at 26.1 µM | 0.13% of 650,000 active; in the data active = normalized activity above about 1.9%;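 note: purified mutant Fbw7 with reduced substrate affinity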
Target sequence (Q969H0 whole entry, looked up): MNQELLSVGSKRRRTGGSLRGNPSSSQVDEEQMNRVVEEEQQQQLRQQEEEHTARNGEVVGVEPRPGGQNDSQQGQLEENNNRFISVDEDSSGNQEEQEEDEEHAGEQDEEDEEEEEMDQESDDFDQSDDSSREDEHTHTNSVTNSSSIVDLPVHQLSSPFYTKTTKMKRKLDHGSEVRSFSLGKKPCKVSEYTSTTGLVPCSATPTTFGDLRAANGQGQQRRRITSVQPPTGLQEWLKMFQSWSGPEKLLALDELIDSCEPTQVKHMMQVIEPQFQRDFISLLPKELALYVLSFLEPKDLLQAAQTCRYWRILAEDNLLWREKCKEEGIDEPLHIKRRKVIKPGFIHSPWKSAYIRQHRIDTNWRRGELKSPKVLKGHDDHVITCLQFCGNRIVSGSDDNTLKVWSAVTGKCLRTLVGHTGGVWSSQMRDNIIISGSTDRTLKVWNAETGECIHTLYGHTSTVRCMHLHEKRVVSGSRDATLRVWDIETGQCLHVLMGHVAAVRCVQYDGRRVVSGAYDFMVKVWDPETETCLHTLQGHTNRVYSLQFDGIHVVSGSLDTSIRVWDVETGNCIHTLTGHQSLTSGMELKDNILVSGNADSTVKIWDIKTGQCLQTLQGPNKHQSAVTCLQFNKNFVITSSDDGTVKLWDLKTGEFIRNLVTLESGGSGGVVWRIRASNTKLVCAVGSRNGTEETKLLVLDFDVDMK
MITF inh: MITF inhibitors, primary screen, biochemical, AlphaScreen, human; AID 1259374, 2018; AlphaScreen MITF homodimerization, bead proximity signal; inhibition, % at 2.6 µM; 0.91% of 650,000 active; Microphthalmia-associated transcription factor (Homo sapiens), O75030; in the data active = inhibition above about 50%;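 note: 0% = vehicle wells with protein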
An asterisk follows results filed as active. An excerpt weighted towards active compounds, which were near 3.4% of everything screened.

SMILES	TEAD-YAP inh	GPR151 ag	FBW7 activator	MITF inh
O=C(O)CCC(C(=O)O)N1C(=O)/C(=C/c2ccc3c(c2)OCO3)SC1=S (configuration not stated)	-0.9	-1.2	-0.9	-15.1
O=C(NCCS(=O)(=O)N1CCN(c2ccccc2)CC1)c1cccc2ccccc12	9.8	2.5	0.0	9.4
CN(C)c1ccc(C2C(=O)N(C3CCCCC3)CC(=O)N2Cc2cccs2)cc1 (configuration not stated)	30.2	1.4	-0.2	-0.3
Cc1[nH]n(-c2ccccc2)c(=O)c1C(N)=NC(=O)c1ccccc1	10.8	0.7	-0.1	-7.5
CCN(CCn1cccn1)C(=O)Cn1nnnc1CN1C[C@@H](C)O[C@@H](C)C1	1.8	2.8	0.1	-10.4
Cc1cnc(NC(=O)c2ccccc2F)s1	64.0*	-9.0	0.0	13.3
CC(C)c1ccc(-c2csc(NC(=O)c3ccccc3Cl)n2)cc1	10.9	-1.1	0.0	-4.7
O=C(COc1ccc(Cl)cc1)Nc1c2c(nn1-c1ccc(F)cc1)CSC2	3.2	1.1	0.1	2.7
Cc1ccccc1C1C(C#N)=C(N)N(N(C)C)C2=C1C(=O)CC(c1ccccc1)C2 (configuration not stated)	63.5*	-1.2	-0.1	-4.2
COc1cc(-n2c(O)c(/C=C3\C=Nc4ccccc43)c(=O)[nH]c2=S)cc(OC)c1OC	-1.3	-1.0	0.6	5.9
O=C(CSCC(=O)Nc1ccccc1)N/N=C/c1c(O)ccc2ccccc12	73.9*	-1.5	-0.1	-51.4
CCOc1ccc2[nH]c(=O)c(CN(Cc3ccccc3OC)C(C)=O)cc2c1	-6.0	-0.6	-0.1	2.2
O=C(Nc1ccc(N2CCCCC2)cc1)c1ccc(Cl)c([N+](=O)[O-])c1	42.8*	-0.6	-0.2	6.3
Cc1ccc(C(=O)NC2=NCCS2)cc1	-66.8	-2.1	0.0	2.2
CC(=O)NC(c1ccccc1Cl)c1ccc2cccnc2c1O (configuration not stated)	89.8*	0.9	-1.7	37.4
COc1cc(NC(=O)c2ccc3nc(Nc4ccccn4)sc3c2)cc(OC)c1OC	32.1*	-3.0	-0.1	-2.8
Cc1cc2nc(-c3ccc(N)cc3O)oc2cc1C	30.6	-0.3	0.0	6.6
Cc1ccc(S(=O)(=O)N2CCC(NC(=O)c3ccccc3C)CC2)cc1	9.4	0.9	0.2	9.9
Cc1nc2ccccn2c1C(=O)N/N=C/c1c(O)ccc2ccccc12	71.2*	-1.4	-1.3	30.0
Oc1ccc(CCNc2nc(N3CCN(c4ccccn4)CC3)nc3c2ncn3-c2ccsc2)cc1	52.9*	3.1	-0.1	10.9
COc1ccccc1NC(=S)NCCN(C)C	-9.7	2.3	0.0	7.4
O=C1NC(=O)N(c2ccc(O)cc2)C(=O)/C1=C/c1ccccc1	-10.5	-1.2	-0.1	3.7
CCOC(=O)c1c(/N=c2\oc3c(OC)cccc3cc2C(=O)Nc2ccc(OC)cc2)sc2c1CCCC2	36.2*	1.8	0.1	-11.9
CC(=O)Nc1cccc(NC(=O)COc2ccc(Oc3ccccc3)cc2)c1	-1.1	1.0	0.4	20.2
O=C(NCCCNc1ccc([N+](=O)[O-])cc1)c1ccccc1Cl	8.1	-1.1	0.5	4.3
SMILES	TEAD-YAP inh	GPR151 ag	FBW7 activator	MITF inh
COc1ccc(N2CCN(CCN3CCCCC3)CC2)cc1	6.6	-0.8	0.7	81.9*
O=c1[nH]c2ccccc2c(-c2ccccc2)c1Sc1nnc(-c2ccncc2)n1-c1ccccc1	-0.7	-1.0	0.0	-3.8
O=C(Nc1nc(-c2c[nH]c3ccccc23)cs1)c1n[nH]c(=O)c2ccccc12	36.2*	2.1	0.1	-3.7
O=S(/C=C(\F)C(F)(F)C(F)(F)C(F)F)Cc1ccccc1 (configuration not stated)	50.1*	2.1	0.1	-3.2
CCOC(=O)c1[nH]c(C)c(C(=O)Nc2ccccc2OC)c1C	58.6*	-0.5	0.9	17.3
COc1cccc(-c2cc(C(=O)N3CCN(Cc4ccccc4)CC3)on2)c1	-7.6	-1.1	0.1	-11.0
O=C1C(N2CCCCC2)=C/C(=N/S(=O)(=O)c2ccccc2)c2ccccc21	-6.2	-1.8	0.0	12.9
O=C(COc1ccc(Br)cc1Br)Nc1cccc(O)c1	68.7*	2.8	0.0	2.3
Cc1cn2cc(CNC(=O)CC3C(=O)NCCN3Cc3c(F)cccc3Cl)nc2s1 (configuration not stated)	-2.1	0.6	0.3	14.3
N#Cc1ccccc1OCC(=O)N=Nc1c(O)[nH]c2ccc([N+](=O)[O-])cc12	10.6	0.9	-0.1	10.1
COc1ccc(C)cc1-n1c(C)cc(/C=C2/C(=N)N3C=C(C)SC3=NC2=O)c1C	50.9*	0.0	-0.1	-6.7
COCCNc1ncnc2scc(-c3ccccc3)c12	36.2*	1.2	-0.1	-9.2
COCCOC(=O)c1ccc(NC(=O)c2ccc(C(C)(C)C)cc2)cc1	45.7*	0.3	-1.1	1.0
CCC(=O)NC(c1ccc(OC)cc1)c1ccc2cccnc2c1O (configuration not stated)	32.4*	0.4	-1.8	63.1*
CN(C)C(=O)Cn1c(SCC(=O)N2CCc3ccccc32)nc2ccccc21	0.0	-0.8	-0.1	12.8
O=C(/C=C\Nc1ccccn1)c1ccccc1	41.3*	-5.8	0.0	14.1
COc1ccc(CC(=O)Nc2ccc(C)c(C)c2)cc1OC	7.7	1.2	-0.1	1.9
CC(=O)Nc1nc2ccccc2n1Cc1ccccc1Cl	32.6*	0.7	-0.2	9.4
COCCC(=O)NCC1Cc2cc(C)cc(-c3ccccn3)c2O1 (configuration not stated)	1.6	0.0	0.1	2.2
C1=C2CCc3c([nH]c4ccccc34)C2N(c2ccccc2)N1 (configuration not stated)	8.4	0.8	-0.1	9.1
Cc1oc(-c2ccccc2Cl)nc1CS(=O)(=O)CC(=O)NC1CCC(C)CC1 (configuration not stated)	0.2	-1.2	0.1	2.2
O=C(O)COc1ccc(-c2ccccc2)cc1Cl	4.8	-0.8	-0.1	-5.5
CC(=O)c1c(-c2ccccc2)[nH]c2ccccc12	46.4*	4.3	0.0	5.4
Cc1cc(Br)c(S(=O)(=O)N2CCC(C)CC2)cc1C	0.8	0.7	2.1*	6.9
COc1cc(NC(=O)c2cncc(-c3cccs3)c2)cc(OC)c1OC	39.3*	-0.4	0.1	6.7
COc1cc(/C=N/NC(=O)CCN2CCN(C)CC2)ccc1O	-4.4	0.0	0.3	22.8
